# Test results published in publication PMC7862700, “An all-to-all approach to the identification of sequence-specific readers for epigenetic DNA modifications on cytosine”.
# How the values were obtained:
# Experiment in all cases: DAPPL (digital affinity profiling via proximity ligation, sequencing); 10 mM Tris-HCl pH 7.5, 50 mM NaCl, 1 mM DTT, 4% glycerol, room temperature, 30 min; GST-TFs on glutathione beads, 16-mer random dsDNA library, 0.1% formaldehyde crosslink after washing; high values mean tight binding
# Settings in all cases: protein: recombinant; tags: N-terminal GST; dsDNA, one strand shown
# ERF = biological target: T1, ERF (Homo sapiens, UniProt P50548 1-548)
# T1 sequence: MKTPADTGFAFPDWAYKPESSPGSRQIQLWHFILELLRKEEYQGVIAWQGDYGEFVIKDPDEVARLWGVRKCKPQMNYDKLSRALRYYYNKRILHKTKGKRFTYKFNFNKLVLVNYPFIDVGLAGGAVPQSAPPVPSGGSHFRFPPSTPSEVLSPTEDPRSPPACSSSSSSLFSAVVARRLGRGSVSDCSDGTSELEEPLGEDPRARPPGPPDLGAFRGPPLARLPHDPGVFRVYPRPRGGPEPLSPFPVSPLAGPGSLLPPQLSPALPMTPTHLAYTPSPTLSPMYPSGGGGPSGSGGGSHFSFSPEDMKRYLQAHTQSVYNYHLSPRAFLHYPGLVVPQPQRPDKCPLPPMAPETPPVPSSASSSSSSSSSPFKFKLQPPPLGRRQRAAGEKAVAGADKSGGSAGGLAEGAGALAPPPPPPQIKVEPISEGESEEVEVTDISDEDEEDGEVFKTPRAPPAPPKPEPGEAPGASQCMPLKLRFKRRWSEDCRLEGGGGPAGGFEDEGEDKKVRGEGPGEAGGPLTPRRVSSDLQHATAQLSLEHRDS
# In short: (§1)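 Binding signal is each hexamer's read frequency for a factor divided by its frequency in the tag-only sample. The factors were GST-fused human transcription factors from yeast, captured on glutathione beads, DNA-barcoded and pooled with that sample. Pools were incubated with 200 nmole of a random double-stranded 16-mer DNA library in Tris/NaCl/DTT/glycerol buffer at room temperature for 30 min, then washed, crosslinked with 0.1% formaldehyde, proximity-ligated with BsaI/T4 ligase (1 h, 37 °C), PCR-amplified and sequenced on an Illumina NextSeq500.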
# ETV3L = biological target: T2, ETV3L (Homo sapiens, UniProt Q6ZN32 1-361)
# T2 sequence: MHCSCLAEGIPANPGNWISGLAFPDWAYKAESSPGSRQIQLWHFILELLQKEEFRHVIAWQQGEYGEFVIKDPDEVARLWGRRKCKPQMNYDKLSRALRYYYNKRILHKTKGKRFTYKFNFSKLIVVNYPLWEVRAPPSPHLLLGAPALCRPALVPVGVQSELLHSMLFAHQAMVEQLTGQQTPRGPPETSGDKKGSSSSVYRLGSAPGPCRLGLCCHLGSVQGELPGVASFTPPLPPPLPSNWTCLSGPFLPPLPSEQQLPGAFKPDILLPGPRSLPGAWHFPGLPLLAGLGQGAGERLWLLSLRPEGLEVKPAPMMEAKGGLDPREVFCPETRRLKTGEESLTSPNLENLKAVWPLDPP
# In short: as §1
# ETS2 = biological target: T3, ETS2 (Homo sapiens, UniProt P15036 1-469)
# T3 sequence: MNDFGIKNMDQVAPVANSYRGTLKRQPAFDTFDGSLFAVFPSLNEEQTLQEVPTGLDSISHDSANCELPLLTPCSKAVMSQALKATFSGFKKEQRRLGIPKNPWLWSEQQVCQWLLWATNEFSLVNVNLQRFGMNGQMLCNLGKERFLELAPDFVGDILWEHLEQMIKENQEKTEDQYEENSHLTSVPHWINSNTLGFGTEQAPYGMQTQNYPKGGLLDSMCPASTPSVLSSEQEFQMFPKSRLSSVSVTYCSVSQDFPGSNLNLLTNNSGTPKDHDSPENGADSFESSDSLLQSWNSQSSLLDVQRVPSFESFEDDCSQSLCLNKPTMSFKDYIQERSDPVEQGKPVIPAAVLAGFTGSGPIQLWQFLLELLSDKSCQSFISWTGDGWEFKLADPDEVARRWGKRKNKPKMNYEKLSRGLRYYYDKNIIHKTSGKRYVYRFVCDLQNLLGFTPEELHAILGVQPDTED
# In short: as §1
# ELF5 = biological target: T4, ELF5 (Homo sapiens, UniProt Q9UKW6-2 1-255)
# T4 sequence: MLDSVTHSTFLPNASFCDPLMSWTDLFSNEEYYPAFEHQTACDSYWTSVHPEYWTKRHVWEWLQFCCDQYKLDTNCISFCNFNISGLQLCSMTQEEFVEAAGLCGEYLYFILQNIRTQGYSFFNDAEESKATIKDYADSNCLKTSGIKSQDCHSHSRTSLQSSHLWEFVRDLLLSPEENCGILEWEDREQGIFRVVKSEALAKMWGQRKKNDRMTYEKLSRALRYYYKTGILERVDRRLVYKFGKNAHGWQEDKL
# In short: as §1
# ETV3 = biological target: T5, ETV3 (Homo sapiens, UniProt P41162-2 1-143)
# T5 sequence: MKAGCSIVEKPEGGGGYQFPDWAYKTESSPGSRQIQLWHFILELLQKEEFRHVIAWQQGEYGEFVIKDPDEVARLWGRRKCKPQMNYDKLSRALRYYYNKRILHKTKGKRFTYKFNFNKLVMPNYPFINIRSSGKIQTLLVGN
# In short: as §1
# ETV6 = ETV6 (Homo sapiens, UniProt P41212 1-452)
# ETV6, sequence (P41212 whole entry): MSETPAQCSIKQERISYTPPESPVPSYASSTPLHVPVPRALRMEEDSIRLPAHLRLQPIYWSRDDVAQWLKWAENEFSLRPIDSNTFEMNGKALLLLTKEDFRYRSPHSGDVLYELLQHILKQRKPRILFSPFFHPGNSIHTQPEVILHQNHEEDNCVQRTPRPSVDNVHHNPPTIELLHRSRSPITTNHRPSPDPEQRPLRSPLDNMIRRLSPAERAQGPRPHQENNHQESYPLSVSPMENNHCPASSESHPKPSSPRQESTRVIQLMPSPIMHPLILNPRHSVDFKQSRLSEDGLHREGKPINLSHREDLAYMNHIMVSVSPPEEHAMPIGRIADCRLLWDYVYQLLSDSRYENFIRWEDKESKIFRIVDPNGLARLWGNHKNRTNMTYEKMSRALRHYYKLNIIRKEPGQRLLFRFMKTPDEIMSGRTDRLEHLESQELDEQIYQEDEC
# In short: as §1
# ETV7 = biological target: T6, ETV7 (Homo sapiens, UniProt Q9Y603 1-341)
# T6 sequence: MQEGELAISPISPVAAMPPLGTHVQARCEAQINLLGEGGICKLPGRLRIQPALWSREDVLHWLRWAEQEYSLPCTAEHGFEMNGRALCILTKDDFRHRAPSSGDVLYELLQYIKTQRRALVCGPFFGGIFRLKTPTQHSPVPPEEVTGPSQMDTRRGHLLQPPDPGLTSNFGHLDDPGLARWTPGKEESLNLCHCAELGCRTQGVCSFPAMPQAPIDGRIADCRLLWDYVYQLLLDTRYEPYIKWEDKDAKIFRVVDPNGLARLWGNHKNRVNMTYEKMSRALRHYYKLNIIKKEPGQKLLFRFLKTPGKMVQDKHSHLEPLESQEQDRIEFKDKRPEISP
# In short: as §1
Sequence,binding signal (ERF),binding signal (ETV3L),binding signal (ETS2),binding signal (ELF5),binding signal (ETV3),binding signal (ETV6),binding signal (ETV7)
TAGTCT,"1.17 fold enrichment (6-mer frequency, TF over GST control)","1.04 fold enrichment (6-mer frequency, TF over GST control)","1.09 fold enrichment (6-mer frequency, TF over GST control)","1.04 fold enrichment (6-mer frequency, TF over GST control)","1.12 fold enrichment (6-mer frequency, TF over GST control)","1.02 fold enrichment (6-mer frequency, TF over GST control)",–
CTATAG,"1.03 fold enrichment (6-mer frequency, TF over GST control)","1.05 fold enrichment (6-mer frequency, TF over GST control)","1 fold enrichment (6-mer frequency, TF over GST control)","1.05 fold enrichment (6-mer frequency, TF over GST control)","1.09 fold enrichment (6-mer frequency, TF over GST control)","1.04 fold enrichment (6-mer frequency, TF over GST control)",–
CATGGG,"1.01 fold enrichment (6-mer frequency, TF over GST control)","1.14 fold enrichment (6-mer frequency, TF over GST control)",–,"1.04 fold enrichment (6-mer frequency, TF over GST control)",–,"1.01 fold enrichment (6-mer frequency, TF over GST control)","1.03 fold enrichment (6-mer frequency, TF over GST control)"
TAGCTG,"1.16 fold enrichment (6-mer frequency, TF over GST control)","1.14 fold enrichment (6-mer frequency, TF over GST control)","1.04 fold enrichment (6-mer frequency, TF over GST control)","1.13 fold enrichment (6-mer frequency, TF over GST control)","1.23 fold enrichment (6-mer frequency, TF over GST control)","1.2 fold enrichment (6-mer frequency, TF over GST control)","1.15 fold enrichment (6-mer frequency, TF over GST control)"
ATCGTT,"1.01 fold enrichment (6-mer frequency, TF over GST control)","1.11 fold enrichment (6-mer frequency, TF over GST control)","1.06 fold enrichment (6-mer frequency, TF over GST control)",–,"1 fold enrichment (6-mer frequency, TF over GST control)","1.06 fold enrichment (6-mer frequency, TF over GST control)",–
GAACAT,"1.1 fold enrichment (6-mer frequency, TF over GST control)","1.01 fold enrichment (6-mer frequency, TF over GST control)","1 fold enrichment (6-mer frequency, TF over GST control)","1.09 fold enrichment (6-mer frequency, TF over GST control)","1.08 fold enrichment (6-mer frequency, TF over GST control)","1.07 fold enrichment (6-mer frequency, TF over GST control)","1.11 fold enrichment (6-mer frequency, TF over GST control)"
GCCGAT,"1.13 fold enrichment (6-mer frequency, TF over GST control)","1.07 fold enrichment (6-mer frequency, TF over GST control)",–,–,"1.18 fold enrichment (6-mer frequency, TF over GST control)","1.2 fold enrichment (6-mer frequency, TF over GST control)","1.12 fold enrichment (6-mer frequency, TF over GST control)"
TTCGGC,"1.13 fold enrichment (6-mer frequency, TF over GST control)","1.05 fold enrichment (6-mer frequency, TF over GST control)",–,"1.01 fold enrichment (6-mer frequency, TF over GST control)","1.13 fold enrichment (6-mer frequency, TF over GST control)",–,"1.19 fold enrichment (6-mer frequency, TF over GST control)"
